# A selection: hits, their analogues and other compounds. The true share with any hit is near 5.3%.
# Coupling enz = coupling enzyme interference in Giardia aldolase counter-screen. activity change, negative = inhibition, % at 58.2 µM, hits read low. AID 2472. 290,000 compounds, 0.67% hits. coupling enzyme system counterscreen, AmpLite Red fluorescence; in the data active means activity change below about -30%
#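 Final compound at 57.5 uM, incubated 10 min at RT with coupling enzyme reagent (glyceraldehyde-3-phosphate), then 20 min with substrate and AmpLite Red detection. Fluorescence read at 525/598 nm; tests interference with the coupling assay, not aldolase inhibition.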
# Sfp PPTase inh = inhibitors of Bacillus subtilis Sfp phosphopantetheinyl transferase. Q9F4F7. Biochemical Sfp PPTase activity, qHTS. Potency, µM, for inactives: largest response in the series, negative = inhibition, actives largely listed as inhibitors. 310,000 compounds, 3.5% hits;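 further: the enzyme is Sfp with the accession as filed and its product quenches rhodamine fluorescence; potency means the concentration at half of the fitted maximal effect; 0% = enzyme reaction without inhibitor and -100% = no enzyme wells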
#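 Reaction rates are the 30-min fluorescence difference (ex 525, em 598 nm) in wells containing 15 nM Sfp, 5 uM rhodamine-CoA and 12.5 uM BHQ-2-YbbR at pH 7.6 with 10 mM MgCl2.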
# Tau fluor counter = counter-screen for tau fibril formation inhibitors; Potency, µM (top dose mostly 57.7 µM), for the others: top-dose activity change, negative = decrease; tau K18 P301L Alexa594 fluorescence, heparin fibrillization; 280,000 compounds, 0.93% hits; AID 1463; further: potency means the concentration at half of the fitted maximal effect; nearly all actives have a fitted effect of over 55% in size
#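 Human tau K18 P301L (15 uM unlabeled, 0.24 uM Alexa 594-labeled) in 100 mM sodium acetate pH 7 with 20 uM heparin, 6 hr at 37 C. ThT 30 uM added, 1 hr ambient; Alexa 594 FP and total fluorescence read at 555/632 nm.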
# KDM4E inh = inhibitors of human JMJD2E histone demethylase; JMJD2E catalytic domain, FDH-coupled NADH fluorescence (FDH is formaldehyde dehydrogenase); 230,000 compounds, 1.6% hits; Potency, µM (highest dose often 57.1 µM), for the others: top-dose activity change, negative = inhibition, most hits filed as inhibitors; AID 2147; active means well fitted inhibition curve with a large enough effect, not every such curve was filed as active; inconclusive means small, poorly fitted or top-dose-only effect, or another doubt; inactive means no such curve, though single readings can be large or run the other way;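 further: potency means the concentration at half of the fitted maximal effect; 0% = wells with enzyme and -100% = buffer wells without enzyme; nearly all actives have a fitted effect of over 50% in size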
# Target sequence (B2RXH2 1-337 limits assumed): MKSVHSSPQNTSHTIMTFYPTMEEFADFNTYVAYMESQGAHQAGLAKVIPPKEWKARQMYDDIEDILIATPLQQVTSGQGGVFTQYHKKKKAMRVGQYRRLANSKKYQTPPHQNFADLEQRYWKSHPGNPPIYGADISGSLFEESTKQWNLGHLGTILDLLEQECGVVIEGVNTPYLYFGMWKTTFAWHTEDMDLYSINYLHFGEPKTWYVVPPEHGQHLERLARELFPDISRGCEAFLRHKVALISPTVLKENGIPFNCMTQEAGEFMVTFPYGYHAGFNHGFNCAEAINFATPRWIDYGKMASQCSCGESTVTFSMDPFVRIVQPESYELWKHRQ
# Tau fibril FP = blocks human tau fibril formation measured by polarization; P10636; 280,000 compounds, 0.39% hits; Potency, µM (highest dose often 57.7 µM), without a hit: top-dose activity, negative = inhibition, usual class: inhibitors; K18 P301L tau heparin fibrillization, Alexa594 FP, 6 h; further: potency means the concentration at half of the fitted maximal effect; nearly all actives have a fitted effect of over 55% in size
# Target sequence (P10636 561-689 P618L limits assumed): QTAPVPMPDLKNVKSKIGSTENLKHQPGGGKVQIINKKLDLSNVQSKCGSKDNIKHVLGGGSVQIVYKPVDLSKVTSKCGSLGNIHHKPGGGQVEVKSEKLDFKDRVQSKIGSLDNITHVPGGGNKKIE
#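 Heparin (20 uM) drove fibril formation of recombinant tau K18 P301L, 15 uM unlabeled with 0.24 uM Alexa 594 label, for 6 hr at 37 C in 100 mM sodium acetate pH 7. Fluorescence polarization (555/632 nm) read 1 hr after 30 uM ThT.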
# Tau fibril ThT = tau fibrillization inhibition (ThT binding). P10636. recombinant tau K18 P301L (four-repeat tau fragment), heparin-induced fibrillization, ThT fluorescence. Potency, µM (doses to about 57.4 µM), inactives show at the top dose activity, negative = inhibition, usual class: inhibitors. 270,000 compounds, 2.1% hits; further: potency means the concentration at half of the fitted maximal effect; nearly all actives have a fitted effect of over 55% in size
#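 Heparin-induced (20 uM) aggregation of recombinant human K18 P301L tau, 15 uM unlabeled with 0.24 uM labeled, pH 7 acetate buffer, 6 hr at 37 C with compound. Fibrils quantified by 30 uM ThT fluorescence after 1 hr ambient incubation.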
# Active calls of the source: *; ? = inconclusive; nt = no result given; [ ] = dose if it differs, or a comment. Unless noted, the call rests on the fitted dose curve; in most records, active means well fitted curve in the direction sought with a large enough effect; inconclusive means small, poorly fitted or top-dose-only effect, or another doubt; inactive means no such curve, though single readings can be large; an effect the other way counts as inactive or inconclusive. Unless noted, on the % scale 0 is the no-effect control and ±100 the full control effect.
SMILES,Coupling enz,Sfp PPTase inh,Tau fluor counter,KDM4E inh,Tau fibril FP,Tau fibril ThT
Cc1ccc(-n2nnnc2SC(C(=O)c2c[nH]c3ccccc23)c2ccccc2)cc1 (stereo unspecified),4,15%,?,-18%,11µM*,17%
Cc1ccc(Cn2ccc(NC(=O)c3noc4c3CCc3ccccc3-4)n2)cc1,0,16µM*,-17%,175%,-6%,-11%
Cc1cccc(CNc2nc(-c3ccccc3CN(C)C)nc3ccccc23)c1,3,-20%,-13%,4%,-3%,-9%
CCc1ccc(C2CC(=O)N3CN(c4ccccc4)CSC3=C2C#N)cc1 (stereo unspecified),-19,2µM*,?,?,?,32µM*
CC(O)C#C[Si](C)(C)c1ccccc1 (stereo unspecified),-2,1%,0%,-2%,2%,1%
O=C1NN(c2ccccc2)C(=O)/C1=C/c1ccc(-c2ccc(Cl)c(C(=O)O)c2)o1,2,-4%,?,?,-9%,7.1µM*
O=C(CCc1ccc(O)c(O)c1)N/N=C/c1ccc2c(c1)OCO2,nt,40µM*,nt,nt,nt,nt
COc1ccc(C)cc1NC(=O)c1oc2ccc(S(=O)(=O)N3CCC4(CC3)OCCO4)cc2c1C,nt,nt,-26%,nt,8%,-4%
c1csc(CNc2ccnc(-c3ccoc3)n2)c1,-3,79µM*,nt,nt,nt,nt
O=C(Nc1ccc(Cl)c(Cl)c1)Nc1ccc(Br)cc1F,-3,?,?,-18%,7.1µM*,?
O=C(Nc1cccc(F)c1)c1ccc2c(c1)N(Cc1ccccc1)C(=O)c1ccccc1S2(=O)=O,nt,nt,?,nt,14µM*,5%
COc1ccc(S(=O)(=O)n2nc(-c3ccc(Cl)cc3)cc2N)cc1OC,0,-2%,16µM*[quencher],-3%,-12%,-14%
CC(C)(C)c1nc(SCC(=O)c2ccccc2)c2ccccc2n1,0,?,?,-4%,?,?
CCOC(=O)c1c(N)n(-c2ccc(N)cc2)c2nc3ccccc3nc12,1,-3%,-12%,18µM*,5%,?
Oc1c(/C=N/Nc2cccc3cccnc23)ccc2ccccc12,-6,-7%,?,?,9%,?
COc1ccc(OC)c(CNC(=O)C(C)n2c(C)c3cnn(-c4ccccc4)c(=O)c3c2C)c1 (stereo unspecified),nt,nt,-6%,nt,-2%,-3%
COc1cc(Cl)ccc1NC(=S)N(CCCN1CCOCC1)Cc1cn(C)c2ccccc12,-3,11µM*,?,-2%,4%,-9%
CCSC1=NSC2=NC(=O)/C(=C\c3coc4ccccc4c3=O)C(=N)N12,1,-15%,?,?,-4%,25µM*
CC1=C(CCC(=O)O)c2cc3nc(cc4[nH]c(cc5[nH]c(cc1n2)c(C)c5C(C)O)c(C)c4C(C)O)C(C)=C3CCC(=O)O (stereo unspecified),-8,-16%,-23%,-1%,?,?
O=C(Cn1cnc([N+](=O)[O-])n1)N/N=C/c1ccccc1O,2,27%,-4%,25µM*,6%,-11%
S=C=Nc1ccc(N=C=S)cc1,nt,20%,nt,nt,nt,nt
CCc1cc(/C(Cc2ccccn2)=N\O)c(O)cc1O,5,15%,-19%,?,8%,-12%
Clc1ccccc1-c1nccc(NCc2ccccc2)n1,1,12%,nt,nt,nt,nt
N/C(=N\OC(=O)/C=C/c1ccccc1)c1ccncc1,1,29%,-5%,6%,2%,-12%
COCCn1c(N/N=C(C)/C=C/c2ccccc2)nc2c1c(=O)[nH]c(=O)n2C,-4,40µM*,-9%,?,5%,?
COc1ccc(NC(=O)CNS(=O)(=O)c2ccc(Cl)cc2)cc1,2,-9%,-3%,0%,-2%,-2%
CCC(=O)N1c2ccccc2CC1C(=O)NCCc1ccc(OC)c(OC)c1 (stereo unspecified),nt,nt,2%,nt,-2%,0%
CC(=O)C1=C(C)OC(N)=C(C#N)C1c1cc2cccc(C)c2nc1Cl (stereo unspecified),-34*,-17%,-14%,?,-9%,?

# High-throughput results from PubChem.
